Results reported in PubChem BioAssay (NCI).
Several values for one entry are separate records, joined by “and”; a condition that tells them apart may be missing. Identical values can stand only once. This is part of a sample that, as a whole, favours compounds with a hit. Of some 83,000 tested, about 20% had one in any assay.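 Cell lines were cultured in 96-well plates, exposed to a single compound concentration, and assessed for percent growth 48 hours later.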 Activity calls are given as the source filed them. The calls were made as follows: active = growth percent below 10; inactive = the rest.

These compounds were tested on MDA-MB-468 breast (assay: NCI-60 one-dose screen, 48 h (100 = growth as untreated, 0 = no growth, -100 = all killed)). Conditions: 10 µM unless noted.
For `CC(C)(Cl)CCC1=C(Cl)C(=O)c2ccccc2C1=O`, the growth was -43.5% (active). `NS(=O)(=O)c1ccc(C(=O)NN2C(=O)c3c(Br)c(Br)c(Br)c(Br)c3C2=O)cc1` was tested, and the growth was 111% (inactive). `C#COc1cccc(Nc2ncnc3cc(NC(=O)[C@H](C)Cl)ccc23)c1` was tested, and the growth was -11.4% [6.25 µM] (active). For `O=c1cc(C2NCCc3c2[nH]c2ccccc32)c2c(ccc3ccccc32)o1` (stereo not given), the growth was 89.9% (inactive). In the case of `O=P([O-])(O)OP(=O)([O-])O.[NH-][C@H]1CCCC[C@@H]1[NH-].[OH-].[OH-].[Pt+4]`, the growth is reported as 102% (inactive). With `COc1c(CNC(=O)CCl)cc2[nH]c(C)cc2c1CNC(=O)CCl` the growth was 53.4% (inactive). For `O=C(Nc1ccc(C2=NCCCN2)cc1)Nc1ccc(C2=NCCCN2)cc1`, the growth was 42.2% (inactive). In the case of `CC1(C)CC[C@]2(C(=O)O)CC[C@]3(C)C(=CC[C@@H]4[C@@]5(C)C/C(=C/c6cccnc6)[C@H](O)C(C)(C)[C@@H]5CC[C@]43C)[C@@H]2C1`, the growth is reported as 4.01% [100 µM] (active). `C#C[C@@]1(O)[C@@H](CO)O[C@@H](n2cnc3c(-c4ccccc4)ncnc32)[C@@H]1O` was tested, and the growth was 111% (inactive). For `NC(=O)N1N=C(c2cc3ccccc3oc2=O)CC1c1cn(-c2ccccc2)nc1-c1ccc(Cl)cc1` (stereo not given), the growth was 36.9% (inactive). For `CCN1/C(=C/C=C/c2n(-c3ccccc3)c3ccc(-c4nc5ccccc5s4)cc3[n+]2CC)N(c2ccccc2)c2ccc(-c3nc4ccccc4s3)cc21`, the growth was 8.94% (active). `O=C1CCCCN1c1ccc(C2=NCCCN2)cc1` was tested, and the growth was 82.2% (inactive). In the case of `CCNCCNc1cc(C2CCCCC2)c(C#N)c2nc3ccccc3n12`, the growth is reported as -45.3% (active). `Cc1ccc(S(=O)(=O)NCCCNc2nccc(-c3[nH]c(-c4ccccc4)nc3-c3ccc(F)c(O)c3)n2)cc1` was tested, and the growth was 33.9% (inactive). `O=c1oc2ccccc2cc1-c1nn(-c2ccccc2)cc1/C=N/Nc1nc(-c2ccccc2)c(N=Nc2ccccc2)s1` was tested, and the growth was 48.5% (inactive). With `CC[N+](C)(C)N` the growth was 95.9% (inactive). `COc1cc(/C=C\c2cc(OC)c(OC)c(OC)c2)cc(N/C=C\C(=O)c2c[nH]c3ccccc23)c1OC` was tested, and the growth was -55.8% (active). For `S=C1SCN(CCc2ccccc2)CN1CCc1ccccc1`, the growth was 9.02% (active). `COc1ccc(/C=C/C(=O)/C=C(/C=C/c2ccc(OC)c(OC)c2)OB(F)F)cc1OC` was tested, and the growth was 45.6% (inactive). In the case of `Clc1ccc(/C=C/c2ccc3ccccc3n2)cc1`, the growth is reported as -11.4% (active) and 73.5% (inactive) and 80.5% (inactive). `C#C[C@@]1(O)[C@@H](CO)O[C@@H](n2cc(Cl)c3c(N)ncnc32)[C@@H]1O` was tested, and the growth was -49% (active). `CN(C)[C@@H]1C(=O)C(C(=O)NCc2nc3[nH]cnc(=S)c3[nH]2)=C(O)[C@@]2(O)C(=O)C3=C(O)c4c(O)cccc4[C@@](C)(O)[C@H]3C[C@@H]12` was tested, and the growth was 81.2% (inactive). With `CCNCCNc1cc(-c2ccc(F)cc2)c(C#N)c2nc3ccccc3n12` the growth was -8.31% (active). With `CC1=C(C/C=C(\C)CCC[C@H](C)CCC[C@H](C)CCCC(C)C)C(=O)c2ccccc2C1=O` the growth was 116% (inactive). With `COc1ccc2c(c1)C(CC(=O)NN)CCC2` (stereo not given) the growth was 102% (inactive). `COc1ccc(-c2ccc(NC(=O)Nc3cccc(C(F)(F)F)c3)c(C)n2)cc1` was tested, and the growth was 27.5% (inactive). In the case of `COc1ccc(-c2cc3ccc(N(C)C)cc3nc2N)c(F)c1`, the growth is reported as 4.96% (active). For `CCCCCCCCCCCCCCCC1=NC(C)(C)CN1C(C)C`, the growth was -58.8% (active). `O=c1[nH]c2ccc(Cl)cc2cc1CSc1ccccc1Nc1nccc(-c2ccc(Cl)cc2)n1` was tested, and the growth was 93.3% (inactive). For `CC1C(/C=N/NC(N)=S)C(C#N)(C#N)C1(C#N)C#N` (stereo not given), the growth was 113% (inactive). With `Cc1n[nH]c(C)c1-c1c(C)n[nH]c1C` the growth was -0.751% (active). In the case of `CC(=O)c1c(C)[nH]c(-c2nc3ccc(N4CCN(C)CC4)cc3[nH]2)c1-c1ccc(N(C)C)cc1`, the growth is reported as 21% (inactive). With `O=NN(CC(=O)N/N=C/C=C\c1ccccc1)CC(=O)N/N=C/C=C/c1ccccc1` the growth was 91.1% (inactive). With `Cc1ccc(S(=O)(=O)Oc2ccc([N+](=O)[O-])cc2[N+](=O)[O-])cc1` the growth was 107% (inactive). With `Cc1ccc(NS(=O)(=O)c2ccccc2)c(NS(=O)(=O)c2ccccc2)c1` the growth was 104% (inactive). For `O=C(CCl)Nc1ccc2c(c1)C(=O)c1ccccc1C2=O`, the growth was -19.1% (active). For `COc1cc(/C=C/C(=O)c2cccs2)ccc1OCc1ccc(Cl)nc1`, the growth was 57.6% (inactive). In the case of `Cn1ccnc1C(=O)/C=C/c1ccc(CNC(=O)c2c(F)c(F)c(F)c(F)c2F)cc1`, the growth is reported as 26.8% (inactive). With `CN1C2CCC1/C(=C\c1ccc(Cl)cc1)C1=C2[C@@H](c2ccc(Cl)cc2)C(C#N)=C(N)O1` (stereo not given in full) the growth was 77.9% (inactive). For `CCc1nc2cc(/C=C/C(=O)NO)ccc2c(=O)n1CCc1ccc(OC)cc1`, the growth was 14.1% (inactive).
